# Experimental data taken from the supplement of paper PMC13094657.
# ± gives the standard deviation of the averaged measurements.
# Tested on: MDA-MB-231
# Test: cell viability relative to vehicle unstimulated control (fraction); higher = more viable cells
# Conditions: pre-treatment time: 18 h then 24 h IFNg/TNF
# 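Throughout, for cell viability relative to vehicle unstimulated control: viability of the cells left after supernatant collection, read with Deep Blue dye added for 4 h, as absorbance at 570 nm minus 600 nm.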
row,SMILES,cell viability
1,CC(C)=CCC[C@H](C(=O)O)[C@H]1CC[C@]2(C)C3=C(CC[C@@]12C)[C@@]1(C)CCC(=O)C(C)(C)[C@H]1CC3 [β-Elemonic acid] (compound dose: 10 uM),1.03 ± 0.034
2,CC1=C[C@@H]2C(=O)[C@]3(C=C(C)[C@H](O)[C@@]3(O)[C@@H]1O)[C@H](C)C[C@@H]1[C@H]2C1(C)C [20-Deoxyingenol] (compound dose: 10 uM),0.975 ± 0.11
3,CC(C)=CCCC(C)(O)C1CCC2(C)C1C(O)CC1C3(C)CCC(OC4OC(CO)C(O)C(O)C4O)C(C)(C)C3CCC12C [20(R)-Ginsenoside Rh2] (compound dose: 10 uM),1.08 ± 0.052
4,O=C1C=C2C=C[C@@H]3C[C@@]2(O1)[C@H]1CCCCN31 [Securinine] (compound dose: 10 uM),0.89
5,C[C@]1(C(=O)O)CCC[C@]2(C)c3cc(O)ccc3CC[C@@H]12 [Podocarpic acid] (compound dose: 10 uM),0.946 ± 0.07
6,O=C(O)c1ccc(=O)[nH]c1 [6-hydroxynicotinic acid] (compound dose: 10 uM),0.951 ± 0.036

# Tested on: MDA-MB-231
# Test: kynurenine production, fold change vs DMSO IFNg/TNF control; higher = more kynurenine produced (less inhibition)
# Conditions: pre-treatment time: 18 h then 24 h IFNg/TNF
# How it was run: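 MDA-MB-231 cells (7 × 10^4/well, 96-well plates, seeded 24 h earlier) were pre-treated 18 h with each natural product in 0.1% DMSO, then stimulated 24 h with IFNγ (1 U/ml) and TNF (6.25 ng/ml) at 37°C. Supernatant kynurenine was read at 492 nm after trichloroacetic acid and p-dimethylaminobenzaldehyde treatment, against 0–100 μM standards. Kynurenine production is the fold change over cytokine-stimulated vehicle wells on the same plate, averaged over duplicate plates in the first screening round.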
row,SMILES,kynurenine production
1,CC1=C(O)C(=O)C=C2C1=CC=C1[C@@]2(C)CC[C@@]2(C)[C@@H]3C[C@](C)(C(=O)O)CC[C@]3(C)CC[C@]12C [Tripterin] (compound dose: 10 uM),0.119 ± 0.017
2,C=C1CCC2C(/C=C(\C)C(=O)C3(OC(C)=O)CC(C)C(OC(=O)c4ccccc4)C3C1OC(C)=O)C2(C)C (stereo not drawn) [Euphorbia factor L3] (compound dose: 10 uM),0.89 ± 0.11
3,C=C1[C@H](OC(C)=O)[C@@H](OC(=O)c2ccccc2)[C@@H](OC(C)=O)C(C)(C)[C@H]2O[C@](O)([C@@H](C)C2=O)[C@@]2(OC(C)=O)C[C@H](C)[C@H](OC(C)=O)[C@@H]2[C@H]1OC(C)=O [Kansuinine A] (compound dose: 10 uM),0.709 ± 0.031
4,CC(C)=CCC[C@@](C)(O)[C@H]1CC[C@]2(C)[C@@H]1[C@H](O)C[C@@H]1[C@@]3(C)CC[C@H](O)C(C)(C)[C@@H]3[C@@H](O[C@@H]3O[C@H](CO)[C@@H](O)[C@H](O)[C@H]3O)C[C@]12C [(20R)-Ginsenoside Rh1] (compound dose: 10 uM),0.887 ± 0.031
5,COc1cc2c3cc1Oc1cc(ccc1O)C[C@@H]1c4c(cc(OC)c(O)c4Oc4ccc(cc4)C[C@H]3N(C)CC2)CCN1C [Curine] (compound dose: 10 uM),0.389 ± 0.026
6,COc1cc(C[C@H]2C(=O)OC[C@@H]2Cc2ccc3c(c2)OCO3)cc(OC)c1OC [Yatein] (compound dose: 10 uM),0.843 ± 0.035
7,CN1[C@@H]2CC[C@H]1C[C@H](O)C2 [Pseudotropine] (compound dose: 10 uM),1.14 ± 0.4
8,C[C@@H]1CC[C@@]2(OC1)O[C@H]1C[C@H]3[C@@H]4CC=C5C[C@@H](O[C@@H]6O[C@H](CO)[C@@H](O[C@@H]7O[C@@H](C)[C@H](O[C@@H]8O[C@@H](C)[C@H](O)[C@@H](O)[C@H]8O)[C@@H](O)[C@H]7O)[C@H](O)[C@H]6O[C@@H]6O[C@@H](C)[C@H](O)[C@@H](O)[C@H]6O)CC[C@]5(C)[C@H]4CC[C@]3(C)[C@H]1[C@@H]2C [Formosanin C] (compound dose: 10 uM),0.125 ± 0.075
9,C[C@@H]1CC[C@H]2[C@@H](C)C(=O)O[C@@H]3O[C@@]4(C)CC[C@@H]1[C@]32OO4 [Artemisinin] (compound dose: 10 uM),0.581 ± 0.11
10,Cc1cc(O)c2c(=O)c3c(O)cc(O)c4c5c(O)cc(O)c6c(=O)c7c(O)cc(C)c8c1c2c(c34)c(c78)c65 [Hypericin] (compound dose: 10 uM),0.103 ± 0.063
11,CC1=C2[C@H]3OC(=O)[C@@H](C)[C@@H]3CC[C@@]2(C)C=CC1=O [Santonin] (compound dose: 10 uM),1.02 ± 0.023
12,CC(C)[C@]12CC(=O)[C@H](C)[C@H]1C2 [α-Thujone] (compound dose: 10 uM),0.947 ± 0.21
13,CC(=O)O[C@@H]1[C@H]2[C@@H](OC(=O)Cc3ccccc3)[C@@H](C)C[C@]2(OC(C)=O)C(=O)/C(C)=C/[C@@H]2[C@H](CC[C@]13CO3)C2(C)C [Euphorbia Factor L1] (compound dose: 10 uM),1.11 ± 0.0098
14,CC(C)C1=CC(=O)[C@@](C)(C2[C@H](O)C[C@@]3(C)[C@@H]4CC=C5[C@@H](CC[C@@H](OC6OCC(O)C(O)C6OC6OC(C)C(O)C(O)C6O)C5(C)C)[C@]4(C)C(=O)C[C@]23C)O1 (stereo partly drawn) [Picfeltarraenin IA] (compound dose: 10 uM),0.901 ± 0.11
15,COc1cc2c(c(OC)c1OC)-c1ccc(OC)c(=O)cc1[C@@H](NC(C)=O)CC2 [Colchicine] (compound dose: 10 uM),0.234 ± 0.046
16,C=C1[C@H](OC(=O)c2ccccc2)C[C@H]2[C@@H](/C=C(\C)C(=O)[C@@]3(OC(C)=O)C[C@H](C)[C@H](OC(=O)c4ccccc4)[C@@H]3[C@H]1OC(C)=O)C2(C)C [Euphorbia factor L2] (compound dose: 10 uM),0.384 ± 0.048
17,C[C@@]1(C(=O)O)CC[C@]2(C)CC[C@]3(C)C4=CC(=O)c5c(cc(O)c(O)c5C=O)[C@]4(C)CC[C@@]3(C)[C@@H]2C1 [Demethylzeylasteral] (compound dose: 10 uM),0.294 ± 0.022
18,C=C1CC[C@H]2[C@@H](/C=C(\C)C(=O)[C@@]3(O)C[C@H](C)[C@H](O)[C@@H]3[C@@H]1O)C2(C)C [Lathyrol] (compound dose: 10 uM),0.849 ± 0.095
19,CC(=O)O[C@@]12C[C@@H](C)[C@@]3(O)[C@@H](C=C(CO)C[C@]4(O)C(=O)C(C)=C[C@@H]34)[C@@H]1C2(C)C [Prostratin] (compound dose: 10 uM),0.737 ± 0.025
20,CC(C)c1ccc2c(c1O)CC[C@H]1C3=C(CC[C@]21C)C(=O)OC3 [Triptophenolide] (compound dose: 10 uM),0.815 ± 0.17
21,CC(C)=CCC[C@](C)(O)[C@H]1CC[C@]2(C)[C@@H]1[C@H](O)C[C@@H]1[C@@]3(C)CC[C@H](O)C(C)(C)[C@@H]3[C@@H](O[C@@H]3O[C@H](CO)[C@@H](O)[C@H](O)[C@H]3O)C[C@]12C [Ginsenoside Rh1] (compound dose: 10 uM),0.852 ± 0.15
22,CC(C)=CCC[C@H](C(=O)O)[C@H]1CC[C@]2(C)C3=C(CC[C@@]12C)[C@@]1(C)CCC(=O)C(C)(C)[C@H]1CC3 [β-Elemonic acid] (compound dose: 10 uM),1.161 ± 0.0012
23,CC1=C[C@@H]2C(=O)[C@]3(C=C(C)[C@H](O)[C@@]3(O)[C@@H]1O)[C@H](C)C[C@@H]1[C@H]2C1(C)C [20-Deoxyingenol] (compound dose: 10 uM),0.703 ± 0.12
24,CC(C)=CCCC(C)(O)C1CCC2(C)C1C(O)CC1C3(C)CCC(OC4OC(CO)C(O)C(O)C4O)C(C)(C)C3CCC12C [20(R)-Ginsenoside Rh2] (compound dose: 10 uM),0.958 ± 0.21
25,O=C1C=C2C=C[C@@H]3C[C@@]2(O1)[C@H]1CCCCN31 [Securinine] (compound dose: 10 uM),0.213 ± 0.096
26,C[C@]1(C(=O)O)CCC[C@]2(C)c3cc(O)ccc3CC[C@@H]12 [Podocarpic acid] (compound dose: 10 uM),0.852 ± 0.12
27,O=C(O)c1ccc(=O)[nH]c1 [6-hydroxynicotinic acid] (compound dose: 10 uM),0.973 ± 0.098
